# tim10-1 inh: inhibits growth of tim10-1 mutant yeast; S. cerevisiae tim10-1 ts strain growth, BacTiter-Glo, 24 h; hit rate 2.2% among 330,000; inhibition, % at 20 µM;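 active = inhibition of at least 40%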;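 also: mutant grown at 25 °C; 0% = DMSO wells with yeast and 100% = wells holding no yeast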
# NALP1 inh: inhibitors of NALP1 inflammasome in yeast; S. cerevisiae NALP1/ASC/caspase-1 growth, X-gal OD620, 72 h; inhibition, % at 10 µM; AID 2071; hit rate 0.61% among 280,000; in the data active = inhibition mostly above about 24%, no sharp cut-off; inactive = mostly below about 32%
# tim23-1 inh: inhibits growth of tim23-1 mutant yeast; S. cerevisiae tim23-1 growth, BacTiter-Glo luminescence, 24 h; inhibition, % at 20 µM; hit rate 1.3% among 330,000; AID 463212;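 active = growth inhibition of the mutant yeast at or above 50%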;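 also: temperature-sensitive mutant grown at 25 °C; plate controls were DMSO-treated mutant yeast for no effect and medium wells lacking yeast for full effect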
# TIM10 inh: growth inhibitors of TIM10 yeast strain. AID 463195. S. cerevisiae TIM10 strain growth, BacTiter-Glo luminescence, 24 h. inhibition, % at 10 µM. hit rate 1.4% among 330,000;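 active = inhibition of 40% or more at the single tested concentration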;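 also: wild-type TIM10 isogenic control strain grown at permissive 25 °C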
# V-ATPase pHluor: alters yeast V-ATPase proton transport; S. cerevisiae, pHLuorin cytosolic pH fluorescence; response, % at 10 µM; hit rate 0.37% among 350,000; AID 504577; in the data active = response mostly above about 7.3%, no sharp cut-off; inactive = mostly below about 5.4%; also: actives read high
# NLRP3 yeast inh: NALP3 inhibition in yeast; inhibition, % at 10 µM; Yeast reconstituted NLRP3/ASC/caspase-1, beta-gal luminescence, 24 h; AID 2825; hit rate 0.39% among 330,000;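 active = inhibition of 50% or more; inactive = inhibition below 50%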;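 also: plate controls were induced DMSO wells for no effect and uninduced yeast grown without galactose for full effect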
# tim10-1 conf: confirmation of tim10-1 mutant yeast growth inhibitors. shares compounds with tim10-1 inh. S. cerevisiae tim10-1 ts strain growth, BacTiter-Glo, 24 h. inhibition, % at 20 µM. hit rate 56% among 7,400;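 active = inhibition of yeast growth at or above a set limit in either of two repeat tests at 20 µM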;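 also: tim10-1 mutant grown at permissive 25 °C to find synthetic lethal compounds; 0% = DMSO yeast wells and 100% = medium wells without yeast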
# tim10 confirm: confirmation of TIM10 yeast growth inhibitors. shares compounds with TIM10 inh. AID 463215. S. cerevisiae tim10 strain growth, BacTiter-Glo luminescence, 24 h. inhibition, % at 10 µM. hit rate 63% among 4,600;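 active = inhibition of yeast growth at or above a set limit in either of two replicates at 10 µM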;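 also: this counterscreen used the strain with wild-type TIM10; 0% = yeast with DMSO and 100% = medium wells lacking yeast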
# * = called active by the depositor; · = no result shown. Only some compounds are listed: those with a hit (about 4.2% of all), similar ones and a draw of the others.
SMILES,tim10-1 inh,NALP1 inh,tim23-1 inh,TIM10 inh,V-ATPase pHluor,NLRP3 yeast inh,tim10-1 conf,tim10 confirm
Cc1nnc(-c2cccc(Br)c2)c2cn(-c3ccccc3Cl)nc12,51*,11,42,51*,4,-14,39*,50*
O=C(CSc1nnc2ccc(-c3cccnc3)nn12)Nc1ccccc1,4,·,9,9,0,24,·,·
Cc1ccc(-c2nnc(Sc3nc4ccccc4o3)c3ccccc23)cc1,46*,14,49,48*,-3,29,30*,38*
Cc1c(C(=O)NCc2cccnc2)sc2nc(-c3ccccc3)cn12,-6,9,-8,-7,0,5,·,·
CNC(=O)c1sc(-c2ccccc2)nc1C,-6,-16,-12,6,-3,13,·,·
O=C(CCS(=O)(=O)c1ccccc1)N(CCCN1CCOCC1)c1nc2ccccc2s1,48*,·,42,53*,5,49,31,64*
CC(=O)Nc1ccc(NC2=C(Cl)C(=O)c3ccccc3C2=O)cc1,26,1,29,33,·,-3,·,·
CC(=O)Nc1ccc(C(=O)OCc2ccc(Cl)cc2)cc1,49*,18,28,50*,-4,32,48*,35*
Cc1ccc(C(=O)OCC(=O)N2CCCCCC2)c(O)c1,9,·,24,17,-2,25,·,·
N#Cc1c(Cl)c(Cl)c2nnc(-c3ccc(Br)cc3)n2c1Cl,46*,15,42,58*,·,6,28,15
N/C(=N\OC(=O)CCCOc1ccccc1)c1ccccc1,44*,14,41,51*,-2,14,37*,35*
O=c1c2ccccc2nc2c3ccccc3c(NCc3ccccn3)nn12,71*,-2,35,71*,-1,15,65*,63*
Cc1ccc(Nc2nc(N)nc(CSc3nc4ccccc4s3)n2)cc1,47*,4,40,47*,0,30,28,27
Cc1ccc(-c2cc(C(=O)N3CCN(c4ncccn4)CC3)c3ccccc3n2)cc1,45*,13,30,44*,13,5,22,11
CCOc1ccc(/C=C2\SC(N3CCc4ccccc4C3)=NC2=O)cc1,47*,26,28,54*,1,11,35*,19
O/N=C/c1cc(Cl)ccc1OCc1cccc2ccccc12,63*,8,48,44*,·,18,24,50*
CC(C)=CC(=O)Nc1ccc(Br)cc1,-17,·,9,-10,2,37,·,·
COc1ccc(C(=O)NC(=S)NNC(=O)c2ccncc2)cc1Br,20,·,24,17,-3,7,·,·
CC(=O)OCc1c(-c2ccccc2)c2cc([N+](=O)[O-])ccc2n1C,16,4,16,17,1,15,·,·
C=CCOc1ccc(C2C(C(=O)c3ccco3)=C(O)C(=O)N2c2nnc(C)s2)cc1 (centres undefined),7,-31,-20,9,0,0,·,·
CCn1c(SCC(=O)NNC(=S)Nc2ccc(C)cc2)nnc1-c1ccc(Cl)cc1,22,12,3,6,1,18,·,·
CC(C)(C)C(=O)NC(=S)NNC(=O)C(c1ccccc1)c1ccccc1,32,-4,7,25,2,46,·,·
COc1cccc(C(=O)NC(=S)Nc2ccccc2N2CCCC2)c1,41*,-17,35,49*,-5,16,30*,44*
Nc1[nH]n(-c2ccccc2)c(=O)c1N=Nc1ccc2ncsc2c1,3,1,1,-32,3,41,·,·
S=C(NCCc1ccc(Cl)cc1)NCc1ccco1,34,16,-1,24,0,18,·,·
SMILES,tim10-1 inh,NALP1 inh,tim23-1 inh,TIM10 inh,V-ATPase pHluor,NLRP3 yeast inh,tim10-1 conf,tim10 confirm
COc1ccc(C)cc1S(=O)(=O)NC(C)C(=O)NC1CC1 (centres undefined),15,21,9,9,0,14,·,·
CC(C)(C)c1ccc(NC(=S)NCc2cccs2)cc1,54*,-12,45,46*,3,7,40*,33*
COc1cc2c(cc1OC)C(c1ccc(-c3ccc(Cl)cc3Cl)o1)=NCC2,51*,20,45,48*,10,27,27,36*
CCOc1ccccc1NC(=O)C1C2CCC3C(CCC21)C3(Cl)Cl (centres undefined),40,-5,32,47*,2,0,31*,43*
O=C(NCc1ccccc1)c1cccc(COc2cccc(Cl)c2)c1,45*,8,24,43*,-3,9,40*,34*
Cc1cc(C)c(CN2CCC(CO)(CCOc3ccccc3)CC2)cc1C,13,22,-5,-11,8,22,·,·
Cc1ccc2ccccc2c1COC(=O)c1nonc1N,43*,-5,26,50*,3,-9,43*,50*
CC(C)COc1cccc(C(=O)NC(=S)NCc2cccnc2)c1,47*,12,39,43*,2,7,21,-19
CCCCn1c(N)c(N(CC(C)C)C(=O)c2cccc(S(=O)(=O)N(C)c3ccccc3)c2)c(=O)[nH]c1=O,2,·,0,8,0,7,·,·
CCOC(=O)c1ccc(N2C(=O)CC(Sc3nnc(C)s3)C2=O)cc1 (centres undefined),55*,40*,38,65*,-5,28,78*,60*
CCOc1ccc(NC(=S)N(Cc2ccc(N(C)C)cc2)Cc2ccco2)cc1,52*,-19,38,46*,5,9,43*,36*
CNC(=O)c1c(NC(=O)CCS(=O)(=O)c2ccccc2)sc2c1CCN(C(=O)OC)C2,-15,·,-8,-8,-3,8,·,·
COc1cc2c(cc1NS(=O)(=O)N1CCCCC1)oc1ccccc12,41*,4,39,44*,-2,-13,37*,35*
O=C(CSc1cccc[n+]1[O-])Nc1ccc(Cl)cc1F,-3,·,4,8,1,7,·,·
Cc1ccc(Nc2ncccc2C(=O)NCc2cccs2)c(C)c1,49*,10,36,51*,0,1,33*,39*
CC(NC(=O)COC(=O)Cc1cccs1)c1ccc(F)cc1 (centres undefined),·,·,·,·,11,·,·,·
COc1ccc(-c2cn3cccnc3n2)cc1NC(=O)c1cc(OC)c(OC)c(OC)c1,15,-6,9,15,0,-4,·,·
